High-throughput results from PubChem BioAssay.
A selection: hits, their analogues and other compounds. The true share with any hit is near 1.7%.
TLR9-MyD88 block: TLR9-MyD88 interaction inhibition | Q9NR96+Q99836 | CHO BLA complementation TLR9-MyD88, CCF4 FRET ratio | inhibition, % at 4.98 µM | hit rate 0.21% among 340,000 | AID 504734;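 active = inhibition above the mean over all tested compounds plus 3 SD, cut at about 21% in these data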
Target sequence (Q99836 whole entry, looked up): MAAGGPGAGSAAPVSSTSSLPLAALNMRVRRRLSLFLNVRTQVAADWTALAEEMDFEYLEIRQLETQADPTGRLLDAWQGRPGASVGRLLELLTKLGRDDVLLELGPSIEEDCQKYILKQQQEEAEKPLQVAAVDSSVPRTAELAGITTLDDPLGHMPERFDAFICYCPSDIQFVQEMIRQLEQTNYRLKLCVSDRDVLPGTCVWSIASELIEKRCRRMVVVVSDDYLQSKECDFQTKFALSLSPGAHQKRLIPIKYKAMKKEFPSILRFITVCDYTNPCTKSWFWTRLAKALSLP
Target sequence (Q9NR96 whole entry, looked up): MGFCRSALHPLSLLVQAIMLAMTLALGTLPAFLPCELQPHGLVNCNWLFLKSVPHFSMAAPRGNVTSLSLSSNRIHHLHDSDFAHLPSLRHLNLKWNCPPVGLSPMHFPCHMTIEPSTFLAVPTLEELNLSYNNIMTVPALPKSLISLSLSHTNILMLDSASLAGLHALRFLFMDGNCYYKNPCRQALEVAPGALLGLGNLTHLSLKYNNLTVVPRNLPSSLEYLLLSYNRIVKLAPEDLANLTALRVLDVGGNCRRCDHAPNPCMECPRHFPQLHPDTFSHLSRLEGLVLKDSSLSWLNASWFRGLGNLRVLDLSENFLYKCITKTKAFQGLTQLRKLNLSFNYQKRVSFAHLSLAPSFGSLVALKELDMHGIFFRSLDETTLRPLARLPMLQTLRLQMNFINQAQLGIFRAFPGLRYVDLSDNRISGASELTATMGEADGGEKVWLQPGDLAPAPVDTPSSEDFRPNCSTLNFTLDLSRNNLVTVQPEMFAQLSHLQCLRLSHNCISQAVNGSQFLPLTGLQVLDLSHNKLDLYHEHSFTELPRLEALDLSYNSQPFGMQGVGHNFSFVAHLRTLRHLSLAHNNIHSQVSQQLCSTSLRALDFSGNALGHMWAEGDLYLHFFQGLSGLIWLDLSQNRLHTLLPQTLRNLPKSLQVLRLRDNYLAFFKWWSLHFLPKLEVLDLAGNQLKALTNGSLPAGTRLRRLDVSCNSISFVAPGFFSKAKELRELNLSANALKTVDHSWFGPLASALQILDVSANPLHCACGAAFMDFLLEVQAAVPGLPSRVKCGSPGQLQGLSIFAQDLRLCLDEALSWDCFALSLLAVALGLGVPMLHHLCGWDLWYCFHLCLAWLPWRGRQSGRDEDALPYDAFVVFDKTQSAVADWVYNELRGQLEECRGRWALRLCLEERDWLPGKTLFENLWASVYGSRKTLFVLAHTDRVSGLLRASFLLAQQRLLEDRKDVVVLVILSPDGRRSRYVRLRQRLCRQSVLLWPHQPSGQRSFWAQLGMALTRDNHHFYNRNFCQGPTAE
Myeloid diff 2: compounds promoting myeloid differentiation. ER-HoxA9 myeloid progenitors, lysozyme-GFP differentiation, flow cytometry. calls only at 10 µM. hit rate 1% among 360,000;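 active = normalized GFP-positive differentiation at or above the plate's own cutoff, the solvent-only control mean plus 3 SD; inconclusive = no clear call, values can overlap the other calls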;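 note: cells exposed to compound for four days before flow analysis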
NOD2-RIPK2 inh: inhibitors of human NOD2-RIPK2 interaction | inhibition, % at 4.98 µM | CHO BLA complementation NOD2-RIPK2, CCF4 ratio | AID 624267 | hit rate 0.38% among 360,000; in the data active = inhibition above about 21%
ABCB6 inh 2: human ABCB6 transporter inhibition; Q9NP58; K562-ABCB6 porphyrin accumulation, flow cytometry, 1 h; stronger effect = lower value; fluorescence ratio to DMSO, % at 10 µM; hit rate 0.19% among 360,000;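 active = fluorescence ratio to DMSO below 75%, the collection mean minus 3 SD; inconclusive = too few cells collected in the well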;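 note: signal is porphyrin accumulated inside mitochondria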
TLR4 MyD88 comp: TLR4-MyD88 interaction inhibition in cells; HeLa CL3-4 TLR4/MyD88 BLA complementation, FRET ratio; inhibition, % at 8.4 µM; hit rate 0.18% among 200,000; AID 861; in the data active = inhibition above about 25%
Of the large screens only hits and unclear results are named; the others gave an inactive call.

O=[N+]([O-])c1ccc(CSc2nnc(Cc3ccccc3)n2-c2ccc(F)cc2)cc1	Myeloid diff 2 active
c1ccc(C[C@H]2CN=C(Nc3ccccc3)N2CC2CCCCC2)cc1	Myeloid diff 2 active (no result: TLR4 MyD88 comp)
CC1=C(C(=O)Nc2ccccc2)C(c2ccc(C)o2)n2c(s/c(=C\c3ccco3)c2=O)=N1 (centres undefined)	Myeloid diff 2 active
N#CC1=C(N)N(c2ccc(F)cc2)C2=C(C1c1ccc(O)cc1)S(=O)(=O)CC2 (centres undefined)	Myeloid diff 2 active
Cc1ccc(C2C(C#N)=C(N)SC(N)=C2C#N)c(C)c1	Myeloid diff 2 active
O[C@@H]1CN(CC2CCCCC2)[C@@H](c2ccc(Cl)cc2)C[C@H]1n1cc(-c2ccc(F)cc2)nn1	none (no result: TLR4 MyD88 comp)
O=[N+]([O-])c1ccc(OCn2cncn2)cc1	none (no result: TLR4 MyD88 comp)
CCN(CC)c1ccc2cc(-c3nnc(-c4ccncc4)o3)c(=O)oc2c1	Myeloid diff 2 active
Cc1nonc1NC(=O)CSc1nnc(N)s1	none (no result: TLR4 MyD88 comp)
CN(C)CCCNCCCNC(=O)c1ccncc1	Myeloid diff 2 active
Cc1ccn2c(NC3CCCCC3)c(-c3ccc(SC4CCCCC4)cc3)nc2c1	Myeloid diff 2 active (no result: TLR9-MyD88 block, TLR4 MyD88 comp)
COc1cccc(-c2nnc(NC(=O)c3ccc(S(=O)(=O)N4CC(C)OC(C)C4)cc3)o2)c1 (centres undefined)	Myeloid diff 2 active
Cc1cc(C)nc(NC2=NCC(=O)N2c2ccc(F)c(Cl)c2)n1	none
Cc1ccc(NS(=O)(=O)c2c(C)[nH]c(C)c2C(=O)N2CCCCC2)c(Cl)c1	none (no result: TLR4 MyD88 comp)
CC(C)c1ccc2[nH]c3nc(SCC(=O)NC4CC4)nnc3c2c1	Myeloid diff 2 active (no result: TLR4 MyD88 comp)
CCOC(=O)C1=C(C)N=c2s/c(=C/c3ccc(OCC(=O)O)cc3)c(=O)n2C1c1cc(OC)c(OC)c(OC)c1 (centres undefined)	none (no result: TLR4 MyD88 comp)
CC(=NO)c1ccc2c(c1)Cc1cc([N+](=O)[O-])ccc1-2	none (no result: TLR4 MyD88 comp)
O=C(O)c1ccc(Nc2nc(-c3cccnc3)nc3ccccc23)cc1	none (no result: TLR9-MyD88 block, Myeloid diff 2, NOD2-RIPK2 inh, ABCB6 inh 2)
CCN1c2ccccc2NC2C1C(C(C)=O)C(=O)N2c1ccc(Cl)cc1 (centres undefined)	Myeloid diff 2 active
CSc1nsc(SC)c1-c1ccc(Cl)cc1	none (no result: TLR4 MyD88 comp)
CC1CCN(CCCNC(=O)c2ccc3c(=O)n(Cc4ccc(Cl)cc4)c(=S)[nH]c3c2)CC1	none
O=S(=O)(NCc1ccc(C(F)(F)F)cc1)c1ccc(-n2cnnn2)cc1	Myeloid diff 2 active (no result: TLR4 MyD88 comp)
O=C(CN1C2CCCC1CC(NC(=O)C1CCCCC1)C2)Nc1ccccc1C(F)(F)F (centres undefined)	Myeloid diff 2 active (no result: TLR4 MyD88 comp)
COc1cc(C#Cc2ccc3cc(C(C)(C)O)oc(=O)c3c2)cc(OC)c1	none (no result: TLR4 MyD88 comp)
O=C(CN1CCN(S(=O)(=O)c2cccs2)CC1)N1CCCCC1	none (no result: TLR4 MyD88 comp)
Cc1cccc(-n2cc(CNCCN3CCOC3=O)c(-c3cccc(F)c3)n2)c1	none
O=C(O)CCCCCN1C(=O)/C(=C\c2ccc(-c3ccc(Cl)cc3)o2)SC1=S	Myeloid diff 2 active (no result: TLR4 MyD88 comp)
COc1ccc(C(=O)NCCNc2nc3cc(C)cc(C)c3cc2C#N)c(OC)c1	none (no result: TLR9-MyD88 block, ABCB6 inh 2, TLR4 MyD88 comp)
Cc1cc(Br)c2nc(-c3ccccc3)c(Cc3cccc(Cl)c3)n2c1	none (no result: TLR9-MyD88 block, TLR4 MyD88 comp)
CCC1(CC)NC(=O)N(CC(=O)Nc2ccc(C)cc2C)C1=O	none (no result: TLR4 MyD88 comp)
Cc1cc(SCC(=O)N/N=C/c2ccc(O)c(O)c2O)c(C)cc1Br	Myeloid diff 2 active
O=C(CNS(=O)(=O)c1ccccc1)OCC(=O)c1c[nH]c2ccccc12	Myeloid diff 2 active (no result: TLR4 MyD88 comp)
Cc1ccc(C(=O)CSc2nc(-c3ccccc3)ccc2C#N)cc1	Myeloid diff 2 active
O=C(c1ccc(Br)o1)N(Cc1ccccc1)c1ccccn1	none
O=[N+]([O-])c1cc(S(=O)(=O)N2CCCCCC2)ccc1Cl	none
CC[C@@]1(C(=O)OC)N[C@H](CN(C)S(=O)(=O)c2ccc(F)cc2)[C@@H]2C(=O)N(C)C(=O)[C@@H]21	none (no result: TLR4 MyD88 comp)
CCC(C)NC(=S)N(Cc1cc2cc(C)ccc2n2nnnc12)CC(C)(C)NC(C)C (centres undefined)	none (no result: TLR4 MyD88 comp)
Clc1ccccc1-c1cnc2sc(NCc3ccc4c(c3)OCO4)nn12	none (no result: TLR9-MyD88 block, TLR4 MyD88 comp)
O=C(/C=C/c1ccccc1)NNC(=O)C1CC1	ABCB6 inh 2 65
CCCS(=O)(=O)NC(=O)C1(C)CCN(C(=O)c2ccc(C(=O)OC)cc2)C1 (centres undefined)	none (no result: TLR9-MyD88 block, TLR4 MyD88 comp)
CN1CCCNc2nc3ccccc3nc21	Myeloid diff 2 active (no result: TLR4 MyD88 comp)
CS(=O)(=O)N1CCCCC1CCN1CCCCC1 (centres undefined)	none (no result: TLR4 MyD88 comp)
COc1ccc(C(O)c2nc(-c3cncnc3)cs2)cc1 (centres undefined)	none (no result: TLR9-MyD88 block, TLR4 MyD88 comp)
CCCc1c(C(=O)Nc2ccc(F)cc2C)cnn1-c1ccccc1	none (no result: TLR4 MyD88 comp)
CC(C)C(NC(=O)C12CC3CC(CC(C3)C1)C2)C(=O)N/N=C/C1=C(N2CCOCC2)C(=C\c2ccc([N+](=O)[O-])cc2)/CC1 (centres undefined)	Myeloid diff 2 active
COc1cccc(NC(=O)C(=O)N2CCOCC2)c1	Myeloid diff 2 active
CCc1ccc(N=Nc2ccc(O)c3[nH]cnc23)cc1	Myeloid diff 2 active (no result: TLR4 MyD88 comp)
C=CCN(CC=C)S(=O)(=O)c1ccc(NC(=S)NC(=O)Cc2ccc(OC)cc2)cc1	none
CCN(CC)C(=O)C1c2ccccc2Oc2ccccc21	Myeloid diff 2 active (no result: TLR4 MyD88 comp)
COC(=O)c1c(NC(=O)c2ccc(OC(C)C)cc2)sc2c1CC(C)(C)NC2(C)C	Myeloid diff 2 active
CSc1nsc(/C=C/Nc2ccc(O)cc2C)c1C#N	Myeloid diff 2 active
O=[N+]([O-])c1ccc(S(=O)(=O)c2cccc(C(F)(F)F)c2)nc1	Myeloid diff 2 inconclusive, NOD2-RIPK2 inh 79 (no result: TLR4 MyD88 comp)
O=C(NC(c1ccc(F)cc1)c1ccc2ccccc2n1)C1CCN(CCOc2ccc(F)cc2)CC1 (centres undefined)	Myeloid diff 2 active (no result: TLR9-MyD88 block, TLR4 MyD88 comp)
Cc1ccc(Cn2c(CCNc3nc(-c4ccc(C)cc4)cs3)nc3cc(C(=O)NCCCO)ccc32)cc1	none (no result: TLR4 MyD88 comp)
Cc1ccc(C(=O)CCS(=O)(=O)c2ccc(Cl)cc2)cc1	Myeloid diff 2 active (no result: TLR4 MyD88 comp)
Cn1nc(-c2ccc(Cl)cc2)c2cc(C(=O)NC3CC3)sc21	none
O=C(COC(=O)c1cccs1)NCC1CCCO1 (centres undefined)	none
Cc1cc(F)ccc1S(=O)(=O)Nc1ccccc1C(=O)NC1CCN(Cc2ccccc2)CC1	none (no result: TLR4 MyD88 comp)
C=CCn1c(Cc2ccc(OCC)cc2)nnc1SCC(N)=O	Myeloid diff 2 active
CCN(CC)c1ccc(NC(=O)CSC(=O)c2ccccc2)cc1	Myeloid diff 2 active (no result: TLR4 MyD88 comp)
CC(C)(C)n1ncc2c(=O)n(Cc3ccc(Cl)c(Cl)c3)cnc21	Myeloid diff 2 active
C/C(=N\NC(=O)CCc1c[nH]c2ccccc12)c1ccc([N+](=O)[O-])cc1	none
Cc1ccc(-c2csc3ncnc(Nc4ccc(C(=O)O)cc4)c23)cc1	none (no result: TLR4 MyD88 comp)
CCN1CCN(C(=O)c2cc3c(-c4ccc(Cl)cc4)nn(C)c3s2)CC1	Myeloid diff 2 active
